NLRP3 yeast inh: blocks the NALP3 inflammasome reconstituted in yeast; Yeast reconstituted NLRP3/ASC/caspase-1, beta-gal luminescence, 24 h; inhibition, % at 10 µM; 330,000 tested, 0.39% active; AID 2825;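 active = inhibition of 50% or more; inactive = inhibition below 50%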;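 also: plate controls were induced DMSO wells for no effect and uninduced yeast grown without galactose for full effect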
tim10-1 inh: growth inhibitors of tim10-1 mutant yeast. inhibition, % at 20 µM. S. cerevisiae tim10-1 ts strain growth, BacTiter-Glo, 24 h. 330,000 tested, 2.2% active. AID 463190;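 active = inhibition of at least 40%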;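 also: mutant grown at 25 °C; 0% = DMSO wells with yeast and 100% = wells holding no yeast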
tim23-1 inh: inhibits growth of tim23-1 mutant yeast; 330,000 tested, 1.3% active; inhibition, % at 20 µM; S. cerevisiae tim23-1 growth, BacTiter-Glo luminescence, 24 h;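 active = growth inhibition of the mutant yeast at or above 50%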;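 also: temperature-sensitive mutant grown at 25 °C; plate controls were DMSO-treated mutant yeast for no effect and medium wells lacking yeast for full effect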
TIM10 inh: TIM10 yeast growth inhibition; S. cerevisiae TIM10 strain growth, BacTiter-Glo luminescence, 24 h; inhibition, % at 10 µM; 330,000 tested, 1.4% active; AID 463195;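 active = inhibition of 40% or more at the single tested concentration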;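 also: wild-type TIM10 isogenic control strain grown at permissive 25 °C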
PfHsp90 yeast 2: growth inhibition of yeast expressing Plasmodium Hsp90 | S. cerevisiae expressing PfHsp90, BacTiter-Glo ATP, 48 h; yeast lacking PDR1 and PDR3 efflux regulators | inhibition, % at 9.4 µM | 310,000 tested, 0.32% active;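 active = every replicate shows inhibition above about 80%, whatever the replicate mean, limit read from the data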;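 also: 0% = DMSO neutral controls and 100% = 20 µM radicicol positive controls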
tim10-1 conf: confirmation of tim10-1 mutant yeast growth inhibitors; shares compounds with tim10-1 inh; S. cerevisiae tim10-1 ts strain growth, BacTiter-Glo, 24 h; inhibition, % at 20 µM; 7,400 tested, 56% active;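 active = inhibition of yeast growth at or above a set limit in either of two repeat tests at 20 µM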;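 also: tim10-1 mutant grown at permissive 25 °C to find synthetic lethal compounds; 0% = DMSO yeast wells and 100% = medium wells without yeast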
* hit, by the source's call; ! = not confirmed by another sample. Shown are actives, neighbours in structure and some others; about 3.7% of the full set was active somewhere.

`COc1ccc(-c2noc(CCC(=O)NC3CCCCC3)n2)cc1` gave NLRP3 yeast inh 19, tim10-1 inh 12, tim23-1 inh 7, TIM10 inh 3 and PfHsp90 yeast 2 13.
For O=C(c1ccc(Cl)c(S(=O)(=O)NCc2ccccc2)c1)N1CCN(c2ccccn2)CC1 the results were NLRP3 yeast inh 13, tim10-1 inh 18, tim23-1 inh 24, TIM10 inh -6 and PfHsp90 yeast 2 -6.
For CCc1nonc1NC(=O)c1oc2ccc(F)cc2c1C the results were NLRP3 yeast inh 7, tim10-1 inh 27, tim23-1 inh 7, TIM10 inh -13 and PfHsp90 yeast 2 -47.
COCCOC(=O)N/C=C\c1nc2ccccc2c(=O)[nH]1 was read as NLRP3 yeast inh 5, tim10-1 inh 7, tim23-1 inh 7, TIM10 inh 4 and PfHsp90 yeast 2 14.
`COc1ccc(-c2nnc(COc3ccc4ccccc4c3)o2)cc1OC` gave NLRP3 yeast inh 22, tim10-1 inh 43*, tim23-1 inh -3, TIM10 inh 6, PfHsp90 yeast 2 -36 and tim10-1 conf 12.
COc1ccc(N2CCN(C(=O)c3cccc(NC4=NC5CS(=O)(=O)CC5S4)c3)CC2)cc1 (stereo not given) was read as NLRP3 yeast inh 12, tim10-1 inh 17, tim23-1 inh 2, TIM10 inh 12 and PfHsp90 yeast 2 -53.
For COc1ccc(N2CCN(C(=O)CSc3nnc(Cn4nnc5ccccc54)n3C)CC2)cc1 the results were NLRP3 yeast inh -1, tim10-1 inh -7, tim23-1 inh -7, TIM10 inh 0 and PfHsp90 yeast 2 5.
`CC(C)c1nnc(NC(=O)c2nc(S(=O)(=O)Cc3ccccc3)ncc2Cl)s1` gave NLRP3 yeast inh 6, tim10-1 inh -5, tim23-1 inh 9, TIM10 inh 4 and PfHsp90 yeast 2 -8.
`O=c1cc[nH]c2ccc(OC(F)(F)F)cc12` gave NLRP3 yeast inh -13, tim10-1 inh -7, tim23-1 inh 18, TIM10 inh 8 and PfHsp90 yeast 2 2.
For CC(C)CC(=O)Nc1c2c(nn1-c1ccc(F)cc1)CS(=O)C2 (stereo not given) the results were NLRP3 yeast inh 10, tim10-1 inh -4, tim23-1 inh -2, TIM10 inh -6 and PfHsp90 yeast 2 -9.
Cc1cc(OC(C)C(N)=O)nc(-c2ccccc2)n1 (stereo not given) was read as NLRP3 yeast inh 11, tim10-1 inh -2, tim23-1 inh 8, TIM10 inh 3 and PfHsp90 yeast 2 -10.
Screening Cc1nc2ccccc2c2oc(C(=O)NCC3COc4ccccc4O3)cc12 (stereo not given) returned NLRP3 yeast inh 24, tim10-1 inh 41*, tim23-1 inh 30, TIM10 inh 5 and tim10-1 conf 10.
For CC(C)NC(=S)N/N=C/c1cccnc1 the results were NLRP3 yeast inh 18, tim10-1 inh -12, tim23-1 inh -15, TIM10 inh -19 and PfHsp90 yeast 2 7.
`Cc1nc(-c2ccccn2)sc1C(=O)Nc1ccc(Cl)c(Cl)c1` gave NLRP3 yeast inh 18, tim10-1 inh 47*, tim23-1 inh -3, TIM10 inh 35, PfHsp90 yeast 2 5 and tim10-1 conf 29*.
Screening O=C(COc1ccc(Br)cc1)N/N=C1\SCC(=O)N1c1ccc(F)cc1 returned NLRP3 yeast inh 1, tim10-1 inh -9, tim23-1 inh 16, TIM10 inh -1 and PfHsp90 yeast 2 6.
For CCC(=O)Oc1ccc(-c2nc(-c3cccnc3)no2)cc1 the results were NLRP3 yeast inh 12, tim10-1 inh 47*, tim23-1 inh 44, TIM10 inh 38 and tim10-1 conf 46*.
C=CCc1cccc(CNc2nc3ccccc3n2C(C)C)c1O was read as NLRP3 yeast inh 16, tim10-1 inh 43*, tim23-1 inh 27, TIM10 inh 37, PfHsp90 yeast 2 18 and tim10-1 conf 34*.
For Cc1ccc(S(=O)(=O)/N=C2/NC(=O)/C(=C\c3cc(Br)cc(Br)c3O)S2)cc1 the results were NLRP3 yeast inh 11, tim10-1 inh 42*, tim23-1 inh 36, TIM10 inh 38, PfHsp90 yeast 2 8 and tim10-1 conf 37*.
`Cc1ccc(-c2csc3nc4c5ccccc5c(NCCCN5CCOCC5)nn4c(=O)c23)cc1` gave NLRP3 yeast inh 9, tim10-1 inh 43*, tim23-1 inh 18, TIM10 inh -1 and tim10-1 conf 39*.
Screening O=C(/C=C/Nc1ccccc1Oc1ccccc1)c1ccco1 returned NLRP3 yeast inh 13, tim10-1 inh 43*, tim23-1 inh 29, TIM10 inh 23, PfHsp90 yeast 2 6 and tim10-1 conf 16.
`Cc1cc(OCc2cc(C(=O)N(C)C(C)c3ccccn3)no2)cc(C)c1Cl` (stereo not given) gave NLRP3 yeast inh 10, tim10-1 inh 41*, tim23-1 inh 27, TIM10 inh 14, PfHsp90 yeast 2 -15 and tim10-1 conf 12.
Screening CCC/C(=N\NC(=O)Cc1csc(N2CCOCC2)n1)c1ccccc1 returned NLRP3 yeast inh -5, tim10-1 inh 17, tim23-1 inh 19, TIM10 inh -11 and PfHsp90 yeast 2 15.
Screening O=[N+]([O-])c1cc(C(F)(F)F)ccc1NCCCCNS(=O)(=O)c1ccc(Cl)cc1 returned NLRP3 yeast inh -5, tim10-1 inh 10, tim23-1 inh 13, TIM10 inh -6 and PfHsp90 yeast 2 -29.
`COc1cc2c(cc1OC)CN(C(=O)c1ccc(-c3ccccc3)cc1)CC2` gave NLRP3 yeast inh 11, tim10-1 inh 49*, tim23-1 inh 44, TIM10 inh 24, PfHsp90 yeast 2 -2 and tim10-1 conf 38*.
Screening CCCCCc1ccc(OCCC[n+]2ccccc2)c(CCCCC)c1 returned NLRP3 yeast inh 8, tim10-1 inh 13, tim23-1 inh -133, TIM10 inh 4 and PfHsp90 yeast 2 -24.
For O=C(N/N=C/c1ccc(O)cc1)NC12CC3CC(CC(C3)C1)C2 the results were NLRP3 yeast inh 15, tim10-1 inh 50*, tim23-1 inh 41, TIM10 inh 32, PfHsp90 yeast 2 8 and tim10-1 conf 35*.
Screening CCOC(=O)/C(C#N)=C\c1cn(C)c2ccccc12 returned NLRP3 yeast inh 21, tim10-1 inh 41*, tim23-1 inh 20, TIM10 inh 22, PfHsp90 yeast 2 11 and tim10-1 conf 15.
For CCNC(=S)NNC(=O)c1cc(-c2cc(C)ccc2C)nc2ccccc12 the results were NLRP3 yeast inh 6, tim10-1 inh 45*, tim23-1 inh 33, TIM10 inh 30, PfHsp90 yeast 2 1 and tim10-1 conf 41*.
CC(C(=O)OCC(=O)Nc1cccc(S(=O)(=O)N2CCOCC2)c1)N1C(=O)c2ccccc2C1=O (stereo not given) was read as NLRP3 yeast inh 17, tim10-1 inh -1, tim23-1 inh 9, TIM10 inh 0 and PfHsp90 yeast 2 -33.
COc1ccccc1N(C)S(=O)(=O)c1ccc(C(=O)Nc2ccc(N3CCOCC3)cc2)cc1 was read as NLRP3 yeast inh 3, tim10-1 inh 47*, tim23-1 inh 35, TIM10 inh 35, PfHsp90 yeast 2 3 and tim10-1 conf 33*.

Assay outcomes: PubChem, several laboratories
